# In all, about 350,000 compounds went through this assay and about 31,000 (8.9%) were called active. Inconclusive results (about 15%) are left out. Shown is part of a subset that was picked to be rich in actives. Values without a mark were called inactive. Calls come from the whole dose curve; as a rule, active = well fitted inhibition curve with a large enough effect; inconclusive = small, poorly fitted or top-dose-only effect; inactive = no such curve, though single readings can be large or run the other way.
# Molecular target: Histone-lysine N-methyltransferase EHMT2 (Homo sapiens) (UniProt Q96KQ7)
# Sequence (Q96KQ7 913-1193 limits assumed): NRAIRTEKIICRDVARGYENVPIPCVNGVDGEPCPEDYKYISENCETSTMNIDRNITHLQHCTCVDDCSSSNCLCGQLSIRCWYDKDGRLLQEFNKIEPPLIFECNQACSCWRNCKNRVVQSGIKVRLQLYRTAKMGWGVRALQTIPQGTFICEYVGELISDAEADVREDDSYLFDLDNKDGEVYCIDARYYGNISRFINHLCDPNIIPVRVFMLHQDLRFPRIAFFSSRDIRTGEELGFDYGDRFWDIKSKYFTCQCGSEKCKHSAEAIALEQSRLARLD
# Assay: qHTS Assay for Inhibitors of Histone Lysine Methyltransferase G9a; note: nearly all actives have a fitted effect of over 75% in size
# Settings: G9a H3K9 monomethylation, AlphaScreen, 2 h; series mostly up to 59 µM; activity, negative = inhibition: at the top concentration
# Outline: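 G9a (20 nM) was preincubated 15 min with compound, then reacted 2 h at room temperature with 500 nM biotin-H3K9 peptide and 20 µM SAM. Monomethyl-H3K9 detected by AlphaScreen using anti-H3K9me1 antibody.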
# % is set by controls: 0 for no effect and ±100 for the full control effect; potency is the fitted concentration of half-maximal effect.
SMILES,"activity, negative = inhibition",Potency
O=C(c1ccccc1)N1CCN(c2ccc([N+](=O)[O-])c(NCc3ccco3)c2)CC1,44.5% [at 0.501 µM],
COc1ccc(-c2cc(-c3nc(-c4cc(OC)c(OC)c(OC)c4)no3)[nH]n2)c(OC)c1,-1.81%,
CCC(=O)c1ccc(OCC(O)CN2CC(C)OC(C)C2)cc1 (stereo not given),,14.1 µM (active)
O=C(CN1CCC(O)(c2cccc(C(F)(F)F)c2)CC1)NCCc1ccccc1,13.3%,
Cc1ccc(C)c(Cn2c(C)c(CNCc3ccc(F)cc3)c(C(=O)O)c2C)c1,-2.85%,
NC(=O)NC(CC(=O)NNC(=O)c1ccccn1)c1ccc(Cl)cc1 (stereo not given),54.7% [at 12.7 µM],
O=S(=O)(NCCS(=O)(=O)N1CCN(c2ccccc2)CC1)c1ccc(F)cc1,-3.65% [at 102 µM],
CC1(C(=O)NNC(=S)NCC2CCCO2)CC1(Cl)Cl (stereo not given),55.8% [at 102 µM],
COc1cccc(CNC(=O)CN2C(=O)NC(Cc3ccccc3)(c3ccccc3)C2=O)c1 (stereo not given),-1.58% [at 12.7 µM],
CCOCCCNC(=O)c1ccc2nc(CCc3ccccc3)oc2c1,-2.67%,
COc1ccccc1C(=O)NC(CCSC)C(=O)NNC(=O)c1ccccc1C (stereo not given),25.8% [at 0.501 µM],
COC(=O)c1cn(CC(=O)NCc2cccs2)c2ccccc12,23%,
Cc1ccc(S(=O)(=O)N2CCc3cc(C(=O)Nc4ccc(Cl)cc4C)ccc32)cc1,3.64%,
C=CCn1c(SCC(=O)NC)nnc1C12CC3CC(CC(C3)C1)C2,5.32% [at 102 µM],
COc1ccc2c(C)cc(SCC(=O)NCC3CCCO3)nc2c1 (stereo not given),17.7% [at 2.33 µM],
COc1ccccc1CNC(=O)CCn1c(=O)c2ccccc2n(CC(=O)Nc2ccc(Br)cc2F)c1=O,-30.5%,
O=C(NCc1ccccc1CN1CCCC1)c1cccc(S(=O)(=O)Nc2ccc(F)cc2)c1,-13%,
NC(=O)C1CCN(C(=O)c2ccc3c(=O)n(Cc4cccc(Br)c4)c(=S)[nH]c3c2)CC1,,39.8 µM (active)
O=C(CSc1nnc(-c2ccncc2)n1-c1ccccc1)Nc1ccc(Cl)c(Cl)c1,1.17%,
CCOC(=O)C1CCN(C(=O)c2cccc(S(=O)(=O)N(CC)c3ccccc3)c2)CC1,-14.3% [at 12.7 µM],
CN(C)c1ccc(N/C=C/C(=O)C(F)(F)F)cc1,,7.08 µM (active)
CC(=O)NC(Cc1c[nH]c2ccccc12)C(=O)NCCc1ccccc1 (stereo not given),23.4% [at 102 µM],
CCOC(=O)c1[nH]c2ccc(OC)cc2c1NC(=O)CCN1CCN(Cc2ccccc2)CC1,-13.9% [at 2.33 µM],
O=S(=O)(Nc1ccc2nc(N3CCOCC3)sc2c1)c1ccccc1,,50.1 µM (active)

SMILES,"activity, negative = inhibition",Potency
O=C1CCCC(O)=C1C=NCCc1ccccc1,-16.2%,
Cc1c(C)n2c(SCC(=O)N3CCCC3)nnc2[nH]c1=O,6.3%,
CC(=O)c1cccc(OCc2cc(C(=O)NC(C)Cc3cccnc3)no2)c1 (stereo not given),10.3% [at 102 µM],
COc1ccc(Cc2nnc(SCC(=O)Nc3ccc(C)c(Cl)c3)[nH]c2=O)cc1,-0.286% [at 102 µM],
Cc1ccc(C)c(NS(=O)(=O)c2ccc(OCC(=O)NCc3cccnc3)cc2)c1,-5.51% [at 102 µM],
Cc1cc(C)c2nc(-c3cccnc3)cc(C(=O)Nc3ccc(S(=O)(=O)Nc4onc(C)c4C)cc3)c2c1,,50.1 µM (active)
O=C(/C=C/c1ccc(Cl)cc1Cl)NCc1ccco1,2.18% [at 0.501 µM],
O=C(/C=C/c1ccco1)Nc1cccc(-c2nc3ccccc3[nH]2)c1,,25.1 µM (active)
N#Cc1ccccc1CN1C(=O)S/C(=C/c2cccn2-c2cccc(C(=O)O)c2)C1=O,,44.7 µM (active)
CC(NC(=O)Nc1ccc2c(c1)OCO2)c1ccncc1 (stereo not given),,50.1 µM (active)
COc1cc(C(=O)OCc2ccc([N+](=O)[O-])cc2)cc(OC)c1OC,14.7% [at 102 µM],
O=C(OCC1OC(Oc2ccc(O)cc2)C(O)C(O)C1O)c1ccccc1 (stereo not given),2.48% [at 12.7 µM],
COc1cccc(OCCn2c(-c3ccc(Br)cc3)nc3ccccc3c2=O)c1,-40.8%,
CCc1ccccc1NC(=O)Cn1c(=O)n(CC2CCC(C(=O)NCCc3ccccc3)CC2)c(=O)c2ccccc21 (stereo not given),-0.279%,
CCN(CC)C(=O)CSc1nc2cc3c(cc2c(=O)n1CCCC(=O)NCc1ccc2c(c1)OCO2)OCO3,0.103%,
COC(=O)c1ccc(Cn2c(SCC(=O)N(C)c3ccccc3)nc3ccccc32)cc1,-1.12% [at 12.7 µM],
Cc1ccc(S(=O)(=O)NCC(=O)OCC(=O)N2CCc3ccccc32)cc1,-4.28%,
CCCCNC(=O)CSc1nnc(-c2ccco2)n1C,-12.7%,
Cc1cc(CN(C)C(=O)c2cc(COc3ccc(C)c(C)c3)on2)n[nH]1,25.5% [at 102 µM],
O=C(c1ccc2c(c1)N(Cc1ccccc1F)C(=O)c1ccccc1S2(=O)=O)N1CCOCC1,-32.7%,
Cc1cccc(C(=O)NCCCN(C)CCCNC(=O)c2cccc(C)c2)c1,10.2%,
CCC(=O)Nc1cccc(-c2nc3cc(C)ccc3o2)c1,5.08%,
CCC(=O)N1CCc2cc(Br)cc(S(=O)(=O)CCC(=O)NCc3ccccc3OC)c21,-8.43%,
COc1cc(F)c(C2=CC(=O)CC(C)(C)C2)cc1F,-4.97% [at 0.501 µM],

SMILES,"activity, negative = inhibition",Potency
CCOC(=O)c1c(C)[nH]c(CCC(=O)NCCCN2CCN(c3cccc(Cl)c3)CC2)c1C,1.4%,
Cc1cccc(C(=O)OCC(=O)Nc2sc3c(c2C#N)CCC3)c1,22.1%,
Cc1ccc(CC2(O)CCN(CCOc3ccc(O)cc3)CC2)cc1,31.1%,
O=C(CCn1c(=O)c2ccccc2n(Cc2ccc(Cl)cc2)c1=O)NCc1ccc2c(c1)OCO2,-6.19%,
C=CCOc1c(CNn2cn[nH]c2=S)cccc1OC,,20 µM (active)
Cc1cc(-c2csc(N)n2)c(C)n1Cc1ccccc1,,28.2 µM (active)
Cc1csc2nc(COC(=O)c3ccccc3NC(=O)c3ccccc3Cl)cc(=O)n12,6.79%,
Cc1nc2sc(C(c3ccco3)N3CCOCC3)c(O)n2n1 (stereo not given),,11.2 µM (active)
COc1ccccc1CCNC(=O)C(=O)NCCC1CCCCN1S(=O)(=O)c1cccs1 (stereo not given),-9.04% [at 102 µM],
CCc1n[nH]c(=S)n1/N=C/c1c[nH]c2ccc(Br)cc12,,8.91 µM (active)
CC1CCC(N2CC(=O)N(CCC3=CCCCC3)C(c3ccc(F)cc3)C2=O)CC1 (stereo not given),8.16%,
COCc1c(C(=O)OCC(=O)Nc2ccc(OC(F)F)cc2)oc2ccccc12,-14.1% [at 12.7 µM],
CCOc1ccc2nc(Nc3nc4ccc(NC(C)=O)cc4s3)sc2c1,-13.6%,
CN1CCN(Cc2c(O)ccc3c2oc(=O)c2ccccc23)CC1,-28% [at 2.33 µM],
CCn1c(NC(=O)c2ccccc2)c(-c2cccs2)c(=O)c2ccccc21,-9.9% [at 102 µM],
CN(C)/C=C1/C(=O)Nc2ccccc21,-2.73% [at 12.7 µM],
CCN(CC)S(=O)(=O)c1ccc(N2CCOCC2)c(NC(=O)c2ccc(=O)n(C)n2)c1,-4.25% [at 12.7 µM],
O=[N+]([O-])c1cc([N+](=O)[O-])c(Oc2cc(F)cc(F)c2F)cc1NN1CCCCC1,,15.8 µM (active)
COc1cccc(NC(=O)CN(C)CC(=O)Nc2ccc3c(c2)CCC3)c1,-6.51% [at 102 µM],
COc1cccc(-n2cc(C(=O)O)c3ccccc3c2=O)c1,-46.3% [at 102 µM],
COc1cccc(OC)c1OCCN1CCN(C(=O)c2ccco2)CC1,12.4% [at 102 µM],
O=C(c1ccc(Cl)nc1)N1CCN(S(=O)(=O)c2ccc3c(c2)OCCO3)CC1,-21.6% [at 12.7 µM],
CCOC(=O)C1CCCN(C(=O)c2ccc(C)c(S(=O)(=O)N3CCCCC3)c2)C1 (stereo not given),38.4% [at 12.7 µM],
N#Cc1ccc(N2Cc3ccccc3/C2=N/C(=O)Nc2ccc(Cl)cc2)cc1,3.53%,

SMILES,"activity, negative = inhibition",Potency
CC1(c2ccccc2)NC(=O)N(CC(=O)Nc2cc(Cl)ccc2N2CCOCC2)C1=O (stereo not given),22.3% [at 0.501 µM],
COC(=O)c1cn(C)c2ccc(S(=O)(=O)N3CC(C)CC(C)C3)cc2c1=O (stereo not given),,56.2 µM (active)
O=C(Nc1ccc2nc(SCCOc3ccccc3Cl)sc2c1)c1ccco1,-31.5%,
Cc1ccc(Cl)cc1-c1ccc(/C=N/n2cnnc2)o1,14.3%,
C[C@H](NC(=O)c1[nH]cnc1C(=O)Nc1nccs1)c1ccccc1,8.27% [at 0.501 µM],
COc1ccc(NC(=O)CN(C)C(=O)c2ccc(NC3CC3)c([N+](=O)[O-])c2)cc1,-3.73% [at 2.33 µM],
Cc1ccc2nc(NC(=O)c3nc(SCc4ccccc4F)ncc3Cl)sc2c1,9.95%,
Cc1ccc(-c2nc3cccc(C)n3c2Nc2ccc3c(c2)OCCO3)cc1,,12.6 µM (active)
CCOc1ccc(NC(=O)CN(C)C(=O)c2c(C)noc2C)cc1OCC,2.91% [at 102 µM],
COc1cccc(NC(=O)C(Sc2nc3ccccc3c(=O)n2CC(C)C)c2ccccc2)c1 (stereo not given),,79.4 µM (active)
Cc1cc2nc(-c3ccc(NC(=O)c4cc5ccccc5o4)cc3)oc2cc1C,-32.2%,
CCOC(=O)c1cc(Sc2ccccc2N)cc(C(=O)OCC)n1,45% [at 102 µM],
Cc1cc(=O)n(C)c(=O)n1CCCNc1ccccc1,,15.8 µM (active)
Cc1ccc(S(=O)(=O)N2CCOCC2)cc1C(=O)Nc1ccccc1N1CCCC1,11% [at 0.501 µM],
CC(=O)Cn1cnc2c(cnn2-c2ccccc2)c1=O,1.7% [at 102 µM],
O=C1C(=O)N(CCCN2CCOCC2)C(c2ccc([N+](=O)[O-])cc2)/C1=C(\O)c1ccc2c(c1)OCCO2 (stereo not given),-12.3% [at 0.0925 µM],
O=C(NCc1ccccc1)C1CCN(S(=O)(=O)c2ccc3[nH]c(=O)ccc3c2)CC1,13.4%,
COc1ccc(-n2nnc(-c3nsc(NC(=O)c4ccc(C)c(C)c4)n3)c2C)cc1Cl,-27.3%,
COc1cc(Cl)c(C)cc1Nc1nnc(-n2nc(C)cc2C)c2ccccc12,28%,
Cc1cccc(OCc2nnc(SCn3nnc4ccccc4c3=O)o2)c1,2.43%,
COc1ccc(CC2c3cc(OC)c(OC)cc3CC[N+]2(C)CCC(=O)OCCCCCOC(=O)CC[N+]2(C)CCc3cc(OC)c(OC)cc3C2Cc2ccc(OC)c(OC)c2)cc1OC (stereo not given),7.6% [at 12.7 µM],
CCC(=O)/C=C1\Sc2ccccc2N1CC,,50.1 µM (active)
COC(=O)CNC(c1ccccc1Cl)c1cc(Br)ccc1NC(=O)CCN1CCOCC1 (stereo not given),,39.8 µM (active)
